Reference: PubChem BioAssay AID436 (Emory University Molecular Libraries Screening Center, 2006)
About 350 (0.49%) of roughly 72,000 compounds were called active. The entries come from a sample that favours actives as a whole. Unmarked numbers belong to inactive results.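 How the source made its calls: active means activity remaining at or below 50% of control, provided the compound also passes the data quality filters; inactive means the rest, including low values that fail the filters.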

Each compound was assayed against Ubiquitin carboxyl-terminal hydrolase BAP1 (Homo sapiens) (UniProt Q92560) (assay: inhibitors of BAP1 deubiquitinase, primary screen, biochemical, Ub-AMC fluorescence, kinetic (AID 436;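 further: 100% = DMSO wells rate and 0% = substrate alone blank rate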)). Details: recombinant BAP1, Ub-AMC hydrolysis fluorescence kinetic; at 20 µM; hits give low values.
Ubiquitin carboxyl-terminal hydrolase BAP1 (Homo sapiens), sequence (Q92560 whole entry, looked up): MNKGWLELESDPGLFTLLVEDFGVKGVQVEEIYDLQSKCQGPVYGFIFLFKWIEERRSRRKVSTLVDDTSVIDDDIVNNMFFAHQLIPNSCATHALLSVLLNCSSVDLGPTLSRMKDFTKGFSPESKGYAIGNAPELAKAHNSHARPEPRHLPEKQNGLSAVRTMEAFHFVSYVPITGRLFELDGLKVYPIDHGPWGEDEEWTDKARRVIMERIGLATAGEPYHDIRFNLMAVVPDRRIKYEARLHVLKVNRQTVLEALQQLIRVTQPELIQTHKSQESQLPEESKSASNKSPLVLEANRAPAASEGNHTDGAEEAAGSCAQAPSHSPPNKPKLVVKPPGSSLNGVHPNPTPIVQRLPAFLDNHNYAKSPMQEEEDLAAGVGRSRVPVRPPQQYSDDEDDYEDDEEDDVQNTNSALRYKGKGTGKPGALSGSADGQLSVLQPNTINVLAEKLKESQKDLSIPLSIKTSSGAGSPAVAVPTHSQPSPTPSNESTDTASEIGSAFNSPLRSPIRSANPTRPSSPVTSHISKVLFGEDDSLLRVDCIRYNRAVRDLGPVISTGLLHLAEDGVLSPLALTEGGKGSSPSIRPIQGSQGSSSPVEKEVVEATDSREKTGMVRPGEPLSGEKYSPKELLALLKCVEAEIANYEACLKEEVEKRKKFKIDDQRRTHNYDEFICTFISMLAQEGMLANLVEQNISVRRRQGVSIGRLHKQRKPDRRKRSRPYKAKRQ
Cn1c(=N)n(CC(O)c2cccs2)c2ccccc21 (stereo unspecified) gave an activity remaining (% of control) of 85.6%.
CCOC(=O)C(C(=O)OCC)n1ccc(=O)[nH]c1=O showed an activity remaining (% of control) of 71.2%.
Compound COc1ccc(Cn2c(NCCO)nc3c2c(=O)n(C)c(=O)n3C)cc1 has an activity remaining (% of control) of 103%.
Compound Cc1c(Cc2ccccc2)c(=O)oc2c(C)c(OC(C)C)ccc12 has an activity remaining (% of control) of 64.3%.
In the case of CC(C)(C)C(=O)Nc1ccc(C(=O)Nc2nccs2)cc1, the activity remaining (% of control) is reported as 63.4%.
COc1ccc(C(=O)Nc2ccc3oc(-c4ccc(C)cc4)nc3c2)cc1[N+](=O)[O-] was tested, and the activity remaining (% of control) was 77%.
With COc1ccc(-n2nc3c(c2NC(=O)Cc2ccccc2)CSC3)cc1 the activity remaining (% of control) was 73.5%.
For N#Cc1c(NC(=O)CCCN2C(=O)c3ccccc3C2=O)oc(-c2ccccc2)c1-c1ccccc1, the activity remaining (% of control) was 56.8%.
Work on Cc1ccc2cccc(NC(=O)C34CC5CC(CC(C5)C3)C4)c2n1 yielded an activity remaining (% of control) of 149%.
With FC(F)(F)c1nnc2sc(-c3ccco3)nn12 the activity remaining (% of control) was 92.7%.
CCN(CC)c1ccc2cc(-c3nc4ccc(Cl)cc4[nH]3)c(=O)oc2c1 gave an activity remaining (% of control) of 278%.
In the case of Cc1cccc2cc(CN(Cc3cccs3)C(c3nnnn3C3CCCC3)C(C)C)c(=O)[nH]c12 (stereo unspecified), the activity remaining (% of control) is reported as 57.3%.
Cc1ccc(OCC(=O)Nc2ccc(C)c(Cl)c2)cc1C was tested, and the activity remaining (% of control) was 81.6%.
Compound CCC(C)(C)n1nnnc1C(c1cccs1)N1CCN(Cc2ccccc2)CC1 (stereo unspecified) has an activity remaining (% of control) of 85.8%.
With COc1ccc(C(=O)n2nnc3ccccc32)cc1 the activity remaining (% of control) was 95.3%.
O=C1NCCCC1C1=NC(CO)(CO)CO1 (stereo unspecified) gave an activity remaining (% of control) of 82.8%.
For C=CCn1c2ccccc2c2nnc(SC(CC)C(=O)Nc3nc(C)c(C(=O)OCC)s3)nc21 (stereo unspecified), the activity remaining (% of control) was 42% (active).
In the case of O=C(Nc1nnc(CCS(=O)(=O)c2ccc3ccccc3c2)s1)c1ccc(F)cc1, the activity remaining (% of control) is reported as 64.8%.
In the case of COC(=O)c1sc(-c2ccccc2)cc1NC(=O)c1ccc(S(=O)(=O)N2CCOCC2)cc1, the activity remaining (% of control) is reported as 193%.
For Cc1nnc2sc(-c3ccco3)nn12, the activity remaining (% of control) was 63.2%.
O=C(O)CCC(=O)Nc1ccc([N+](=O)[O-])cc1 showed an activity remaining (% of control) of 64.9%.
Cc1ccc(S(=O)(=O)Nc2cccc(F)c2)cc1C(=O)O showed an activity remaining (% of control) of 98.5%.
With N#CCSc1nc2ccccc2c(=O)n1-c1ccccc1 the activity remaining (% of control) was 109%.
Compound Cc1cccc2cc(CN(Cc3ccc4c(c3)OCO4)Cc3nnnn3C3CCCC3)c(=O)[nH]c12 has an activity remaining (% of control) of 53.1%.
Cc1ccc(C=Cc2ccncc2)cc1 was tested, and the activity remaining (% of control) was 139%.
Work on COCCc1nnc(NC(=O)c2ccc([N+](=O)[O-])cc2)s1 yielded an activity remaining (% of control) of 111%.
COc1ccc(-c2nc3cc(C)ccc3o2)cc1N=Cc1cccc(OC)c1O was tested, and the activity remaining (% of control) was 160%.
In the case of N#Cc1c(/N=C/N2CCCC2)oc(-c2ccccc2)c1-c1ccccc1, the activity remaining (% of control) is reported as 41.5% (active).
With CCOC(=O)c1ccc2nc(C34CC5CC(CC(C5)C3)C4)ccc2c1 the activity remaining (% of control) was 126%.
With O=[N+]([O-])c1ccc(C=Nc2nc3c(s2)CCCC3)cc1 the activity remaining (% of control) was 113%.
For CCOC(=O)C(=O)N1c2ccccc2C(C)(c2ccccc2)CC1(C)C (stereo unspecified), the activity remaining (% of control) was 108%.
Cc1cccc(C)c1OCC(O)CN1CCCCC1 (stereo unspecified) showed an activity remaining (% of control) of 59.4%.
With COC(=O)C1=C(C)NC2=C(C(=O)CC(C)(C)C2)C1c1cccc(O)c1 (stereo unspecified) the activity remaining (% of control) was 58.1%.
In the case of COc1cc(-c2nnc(SCC(=O)c3ccc(Cl)cc3)o2)cc(OC)c1OC, the activity remaining (% of control) is reported as 135%.
O=c1[nH]nc(SCc2ccc(Cl)cc2)c(=O)[nH]1 showed an activity remaining (% of control) of 64.4%.
With CCc1ccc2oc(-c3cccc(NC(=O)c4ccccc4Br)c3)nc2c1 the activity remaining (% of control) was 56.4%.
Work on COc1ccc(C=Nc2sc(C)c(C)c2C#N)cc1 yielded an activity remaining (% of control) of 103%.
Work on O=C(c1ccccc1)N1CCN(c2ccc([N+](=O)[O-])cc2F)CC1 yielded an activity remaining (% of control) of 64.8%.
Work on CCCOC(=O)c1cccc(NC(=O)COc2cccc(Cl)c2)c1 yielded an activity remaining (% of control) of 91.3%.
In the case of O=C1C2C3C=CC(O3)C2C(=O)N1c1ccc(Br)cc1[N+](=O)[O-] (stereo unspecified), the activity remaining (% of control) is reported as 77.6%.
O=C(Nc1cc2cccc([N+](=O)[O-])c2oc1=O)c1ccccc1[N+](=O)[O-] gave an activity remaining (% of control) of 61.5%.
In the case of CCOc1c([N+](=O)[O-])c(=O)oc2ccccc12, the activity remaining (% of control) is reported as 111%.
With Fc1ccc2nc(Nc3nc4c(s3)CCCC4)sc2c1 the activity remaining (% of control) was 43.8% (active).
In the case of CC(C)C(=O)Nc1c2c(nn1-c1ccc(Cl)cc1)CSC2, the activity remaining (% of control) is reported as 73.6%.
CCn1c(N2CCCC2)nc2c1c(=O)n(C)c(=O)n2C was tested, and the activity remaining (% of control) was 117%.
For CCCCNC(=O)c1c[nH]c2ccc(S(=O)(=O)Nc3ccc(OCC)cc3)cc2c1=O, the activity remaining (% of control) was 32.9% (active).
COc1cc(NC(=O)COc2ccccc2)c(OC)cc1Cl was tested, and the activity remaining (% of control) was 141%.
With O=C(Nc1nc2ccccc2s1)C1CC(=O)N(c2ccccc2Cl)C1 (stereo unspecified) the activity remaining (% of control) was 204%.
COc1ccc(C(=O)Nc2cccc(C)n2)cc1[N+](=O)[O-] showed an activity remaining (% of control) of 80.8%.
COc1cc(C(=O)Nc2ccc(Cl)cc2[N+](=O)[O-])cc(OC)c1OC gave an activity remaining (% of control) of 87.7%.
COC(=O)C1=C(C)Nc2nnnn2C1c1ccccc1 (stereo unspecified) was tested, and the activity remaining (% of control) was 171%.
NC(=O)c1ccccc1NC(=O)COc1ccc([N+](=O)[O-])cc1 was tested, and the activity remaining (% of control) was 138%.
With Cc1cc(C)cc(NC(=O)CCN2C(=O)c3ccccc3C2=O)c1 the activity remaining (% of control) was 49.9%.
Cc1ccc(S(=O)(=O)CCc2nnc(NC(=O)c3ccc(C(C)(C)C)cc3)s2)cc1 showed an activity remaining (% of control) of 50.6%.
Compound CC(C)C(O)(c1ccccc1)c1cc[n+](C)cc1 (stereo unspecified) has an activity remaining (% of control) of 229%.
N#Cc1cccc2c1-c1ccc([N+](=O)[O-])cc1C2=O gave an activity remaining (% of control) of 96.3%.
Brc1ccc(-c2nc3ccccc3nc2-c2ccccc2)cc1 gave an activity remaining (% of control) of 66.2%.
O=C(Nc1ccc(-c2nc3ccccc3o2)cc1)c1ccc(S(=O)(=O)N2CCCCC2)cc1 was tested, and the activity remaining (% of control) was 288%.
In the case of Cc1nc2sc3ccccc3c2s1, the activity remaining (% of control) is reported as 122%.
For O=c1c2ccccc2nc(CSc2nnnn2-c2ccccc2)n1-c1ccccc1, the activity remaining (% of control) was 37.5% (active).
O=C(OCCN1C(=O)c2ccccc2C1=O)c1ccc([N+](=O)[O-])cc1 was tested, and the activity remaining (% of control) was 90.6%.
